Only some compounds are listed: those with a hit (about 4.1% of all), similar ones and a draw of the others.
PolyA inh: blocks polyadenylation in yeast reporter cells; S. cerevisiae SKY197-pL101 polyadenylation reporter, beta-gal luminescence; efflux-impaired pdr1/pdr3 knockout yeast; score 100 = 6 SD above DMSO; AID 1875; hit rate 0.02% among 300,000; activity score, % at 12 µM;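 active = lowest replicate activity score at least 50, where 100 means six control SD above control mean; inconclusive = lowest score under 50 but half or more replicates reach 50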;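 also: yeast exposed to compound for 9 h at 30 °C; higher score means more reporter readthrough which indicates perturbed polyadenylation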
IDE act: activators of human insulin-degrading enzyme in cells; hit rate 0.073% among 340,000; AID 493087; P14735; HEK cells, FAbeta-B cleavage, fluorescence polarization; 0% vehicle, 100% cell-free pure enzyme wells; activation, % at 5.96 µM;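 active = activation above the mean of all tested compounds plus 3 SD, set per screening campaign, cut at about 17% in these data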
CaV13 ICDI inh: Disruptors of the CACNA1D IQ motif to Ca2+-dependent inactivation inhibitor domain association, primary screening, Förster resonance energy transfer in intact living …; HEK cells, CFP/YFP FRET ICDI-IQ, plate reader, 10 min; percent FRET-ratio fall versus neutral wells; inhibition, % at 12.3 µM; hit rate 0.098% among 340,000; AID 743397;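 active = mean replicate inhibition of at least 30% and at least 1% of replicates passing that level; inconclusive = only one of the two criteria is met; inactive = neither criterion is met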
IDE inh: inhibitors of human insulin-degrading enzyme in cells | inhibition, % at 5.59 µM | hit rate 0.41% among 320,000 | HEK cells, FAbetaB cleavage, fluorescence polarization;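 active = percent inhibition above the average of all tested compounds plus 3 SD, set per screening campaign, cut at about 16% in these data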;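 also: IDE supplied by intact live HEK cells; FP after avidin binding of uncleaved biotin substrate so inhibition keeps polarization high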
ALR H2O2 inh: human ALR oxidase inhibition via reduced H2O2; P55789; purified ALR, DTT oxidation, H2O2 HRP-luminol luminescence; inhibition, % (test concentration not listed); hit rate 3.8% among 290,000; AID 485317;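 active = mean replicate inhibition above about 79%, with every replicate also reaching it, limit read from the data; inconclusive = only one of the two criteria met; inactive = mean below limit and not every replicate reaching it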
Target sequence (P55789 whole entry, looked up): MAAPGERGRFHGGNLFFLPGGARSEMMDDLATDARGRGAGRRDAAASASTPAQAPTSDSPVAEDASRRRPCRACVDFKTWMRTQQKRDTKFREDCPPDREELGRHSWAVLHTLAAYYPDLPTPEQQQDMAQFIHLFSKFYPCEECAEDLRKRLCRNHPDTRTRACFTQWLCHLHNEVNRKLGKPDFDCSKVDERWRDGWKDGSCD
M18AAP inhibitor: PfM18AAP enzyme inhibition. recombinant PfM18AAP, H-Glu-NHMec fluorogenic cleavage. inhibition, % at 7.35 µM. hit rate 1.2% among 290,000. AID 1822;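 active = inhibition above the campaign mean inhibition over all tested compounds plus 3 SD, cut at about 28% in these data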
A number is an active result; 0 = inactive; ? = inconclusive; - = no result shown.

SMILES	PolyA inh	IDE act	CaV13 ICDI inh	IDE inh	ALR H2O2 inh	M18AAP inhibitor
CC(=O)Nc1ccc(NC(=S)NC(=O)c2ccc([N+](=O)[O-])cc2)cc1	0	0	0	0	0	0
O=C1c2ccccc2C(=O)C1c1ccccn1	0	0	0	0	0	0
O=C(NNc1ccccc1)Nc1ccccc1F	0	0	0	0	0	30.0
COc1cc2c(cc1OC)CN(C1CC(=O)N(c3c(C)cccc3C)C1=O)CC2 (stereo unspecified)	0	0	0	0	-	0
Cc1ccc(C(=O)CSc2nn3c(=O)c(C(C)(C)C)nnc3s2)cc1	0	0	-	0	98	0
COC(=O)C1=C(C(=O)OC)[C@@H]2N(C)c3ccccc3[C@@]23C[C@@H](C(=O)OC)N=C3N1	0	0	0	0	0	-
O=C(Nc1ccc(F)cc1)C(c1ccncc1)N1CCN(C(=O)c2ccco2)CC1 (stereo unspecified)	-	-	0	-	-	-
O=[N+]([O-])c1ccc(O)c(C=Nc2ccc3nc(-c4ccccc4)[nH]c3c2)c1	0	0	0	0	0	0
O=C(Nc1ccccc1N1CCCC1)c1ccco1	0	0	0	0	0	0
C=CCn1c(=O)c2ccccc2n2c(SCC(=O)NC(C)C)nnc12	0	0	0	-	-	0
COc1ccc(OCC(=O)NNC(=O)C(=O)Nc2ccccc2)cc1	-	0	0	0	0	-
COc1ccc(N(C(C)C(=O)N(C)Cc2ccccc2)S(C)(=O)=O)cc1 (stereo unspecified)	0	0	0	0	0	0
O=C(CSc1nnc(CNC(=O)c2c(F)cccc2F)o1)Nc1ccc2c(c1)OCCO2	0	0	0	0	98.3	0
Cc1cc(N)ccc1-n1c(C)ccc1C	0	0	0	0	0	0
Cc1cn(CC(=O)NCCc2ccccn2)c(=O)[nH]c1=O	-	0	0	-	-	-
COc1cc(/C=N\NC(=O)c2ccc(Cn3nc([N+](=O)[O-])c(Cl)c3C)o2)ccc1O	0	0	-	0	95	0
CN(CC(=O)Nc1ccccc1N1CCOCC1)S(=O)(=O)c1ccc(Cl)cc1	0	0	-	0	0	0
Cc1ccc(C(=O)Nc2ccc(Oc3ccc(C(=O)O)c(C(=O)O)c3)cc2)cc1C	0	0	-	0	98	0
CCn1c(COc2ccc(C)cc2)nnc1SCC(=O)C(C)(C)C	0	0	0	0	0	0
Cc1cn(C2CCC(CO)O2)c(=O)[nH]c1=O (stereo unspecified)	0	0	0	-	0	0
CNc1nc2c(c(=O)[nH]c(=O)n2C)n1CCCc1ccccc1	0	0	0	0	0	0
COc1ccc(C/C(C)=N/NC(=S)Nc2ccccc2)cc1	0	0	0	0	82	0
CCOC(=O)C1CCN(C(=O)C(=O)Nc2ccc3nc4n(c(=O)c3c2)CCCCC4)CC1	0	0	0	0	0	0
NC(N)=N/N=C(\N=Nc1ccccc1)c1ccc(Cl)cc1	-	0	0	-	-	-
O=C(CN1C(=O)S/C(=C\C=C\c2ccccc2)C1=O)Nc1ccccc1C(=O)O	0	0	0	0	97	0
SMILES	PolyA inh	IDE act	CaV13 ICDI inh	IDE inh	ALR H2O2 inh	M18AAP inhibitor
CCn1c(C)nc2cc(C(=O)N/N=C/c3cccc(OC)c3O)ccc21	0	0	0	0	0	0
CCOC(=O)C(=O)NNc1cccc(C)c1C	0	0	0	0	98.4	0
CCN(CC)CC(=O)N1c2ccccc2Sc2ccccc21	0	0	0	0	0	0
O=C(Nc1ccc2snnc2c1)N1CCN(c2ccccc2)CC1	0	0	0	0	99	0
Cc1ccc(N(CC(=O)Nc2ccccc2C(=O)NCc2ccco2)S(=O)(=O)c2ccccc2)cc1C	0	0	-	0	96	0
CCc1nc(SCC(=O)c2ccc(C)c(C)c2)n[nH]1	0	0	0	0	93	0
COc1ccc(-c2csc(NC(=O)[C@H](C)N3C(=O)C4CC=CCC4C3=O)n2)cc1OC (stereo partly specified)	-	0	0	0	91	-
O=C(/C(=N/N=C/c1ccc(O)c(O)c1O)c1ccccc1)c1ccccc1	0	0	0	0	98.7	0
COc1ccc(-c2nc3n(c2C)Cc2ccccc2-3)cc1	0	0	0	0	99	0
CCc1nc(SCc2cccnc2)[nH]c(=O)c1C	0	0	0	0	99	0
COc1ccccc1CNc1ncc(-c2ccccc2)n1C	0	0	0	-	-	0

Screens: PubChem, several laboratories
